“And” between values parts separate entries of the source, which are not always exact repeats. Equal values may be shown once. In all, about 410,000 compounds went through this assay and about 3,100 (0.76%) were called active. The call rests on the fitted dose curve; in most records, active means well fitted cell-killing curve with a large enough effect; inactive means no such curve, though single readings can be large or run the other way. This excerpt belongs to a sample that is enriched for actives. Some compounds were tested as several samples or in several runs, with calls that do not always agree.
test: qHTS for Inhibitors of TGF-b: Cytotox Counterscreen; conditions: HepG2 CAGA-GFP viability, ATP luminescence, 18 h; series mostly up to 46.1 µM; activity change, negative = cytotoxicity: at the top concentration
Method in brief: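 CellTiter-Glo luminescence gave cytotoxicity after 18 hours at 37 degrees C. The cells were HepG2 CAGA-GFP in 1% FBS DMEM, stimulated with 500 pg/mL TGF-beta after compound addition. %Activity was normalised to no-cell wells (complete cell-killing) and DMSO (no toxicity), and curves were fitted and classified.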
Potency means the concentration at half of the fitted maximal effect.

Compound	activity change, negative = cytotoxicity	Potency
COc1cc(OC)c2c(C)cc(=O)oc2c1C(CCN1CCCCC1)c1ccc(N(C)C)cc1 (centres undefined)	-34.4% (inactive)	–
NC(Cc1ccccc1)c1csc(Nc2cc(Oc3ccccc3)ncn2)n1 (centres undefined)	–	31.6 µM (active)
COc1ccc(CC(N)c2csc(NC(=O)NC(c3ccccc3)c3ccccc3)n2)cc1 (centres undefined)	–	12.6 µM (active)
COC(=O)c1ccc(OCC(O)CN(CCO)CC(O)Cn2ccc3ccccc32)cc1 (centres undefined)	-3.35% (inactive)	–
CC(=O)/C(=N\Nc1ccc(Cl)cc1Cl)Sc1cccc2cccnc12	–	3.98 µM (active)
CC(C)Cn1c(C2CC(=O)N(c3ccccc3Cl)C2)nc2ccccc21 (centres undefined)	-4.94% (inactive)	–
Cc1cc(F)ccc1NS(=O)(=O)c1ccc(-n2cccn2)cc1	-13.1% (inactive)	–
Oc1c(C(c2ccc(F)cc2)N2CCN(Cc3ccccc3)CC2)sc2nc(-c3ccco3)nn12 (centres undefined)	-58.8% (inactive)	–
CCc1nc2ccc(C(=O)N3CCN(c4cc(Cl)ccc4C)CC3)cc2nc1CC	-30.6% (inactive)	–
Cc1ccc(C)c(S(=O)(=O)c2nnn3c2nc(N2CCOCC2)c2sccc23)c1	-0.494% (inactive)	–
Cc1ccc(Nc2ccccc2N)cc1	-11.6% (inactive)	–
CC(C)=CCCC1(C)C=Cc2c(ccc3c2[nH]c2cc(O)c(C)cc23)O1 (centres undefined)	–	15.8 µM (active)
Nc1ncc(S(=O)(=O)Nc2ccc(OC(F)(F)F)cc2)cn1	-7.99% (inactive)	–
COc1cc(OC)c(N(C)C(=O)c2cc3c(=O)oc4ccccc4c3s2)cc1Cl	-20% (inactive)	–
O=C(Nc1cc(C(F)(F)F)ccc1Cl)c1ccc2c(c1)CCN2S(=O)(=O)c1ccccc1	1.94% (inactive)	–
OCC(O)C(O)C(O)C(O)C=Nc1ccc(/C=C/c2ccnc3ccccc23)cc1 (centres undefined)	-37% (inactive)	–
COc1ccc(-c2c(C#Cc3ccccc3)c3ccccc3n2C)cc1	0.571% (inactive)	–
O=C(N/N=C/c1cccc2cccnc12)[C@H]1C[C@@H]1c1ccccc1	-31.3% (inactive)	–
CCc1nc2ccc(C(=O)Nc3cccc(OC)c3)cn2c1N(CCC(C)C)CCN(C)C	–	11.2 µM (active)
CN(C)S(=O)(=O)c1ccc(C(=O)N(Cc2cccnc2)c2nc3c(F)cc(F)cc3s2)cc1	-12.8% (inactive)	–
Cc1ccc(C)c(Cn2c(=O)n(CCC(=O)NCc3ccc4c(c3)OCO4)c(=O)c3sccc32)c1	1.7% (inactive)	–
NC(=O)C1CCN(C(=O)c2cccc(NC(=O)c3nsc4ccccc34)c2)CC1	-18% (inactive)	–
Oc1ccccc1-c1nc(/C=C/c2ccc(F)cc2)no1	-4.32% (inactive)	–
CN(C)C1=C2C=CC=CC2/C(=C2/C=Cc3ccccc32)C=C1 (centres undefined)	-6.33% (inactive)	–
CC(=O)OC1=C(C(C)=O)N(Cc2ccccc2)S(=O)(=O)c2ccccc21	-6.4% (inactive)	–

Compound	activity change, negative = cytotoxicity	Potency
COc1cccc(CN(C)CC(O)COC(c2ccccc2)c2ccccc2C)c1 (centres undefined)	-80.7% (inactive)	–
CCOC(=O)c1c(C)[nH]c2c1-c1ccccc1C(=O)C2=O	–	1.26 µM (active)
O=C1C[C@@H](c2ccc3ccccc3c2)N1S(=O)(=O)c1ccccc1[N+](=O)[O-]	3.22% (inactive)	–
CCn1c2ccccc2c2nnc(SCC(=O)O)nc21	-10.9% (inactive)	–
COc1ccc(CCC(=O)NCCc2csc(-c3ccc(Cl)cc3)n2)cc1	-32.7% (inactive)	–
Cc1nn(Cc2ccc(F)cc2)c(C)c1NC(=O)c1cc(CC(C)C)on1	-16.7% (inactive)	–
Cc1oc2ccc(O)c(CN3CCCCC3)c2c1C(=O)Nc1cccc(C(F)(F)F)c1	-71.8% (inactive)	–
CC1(C)C=Cc2c(ccc(C(=O)/C=C/c3ccccc3)c2O)O1	-21.1% (inactive)	–
COc1ccc(-c2cn3c(n2)sc2cc(C(=O)Nc4ccccc4F)ccc23)cc1	-25.4% (inactive)	–
Cc1ccc2c(=O)c(C(=O)c3cccc(Cl)c3)cn(CC(=O)NCc3ccccc3)c2n1	-18.6% (inactive)	–
Cc1ccc(CNC(=O)C2(C(F)(F)F)C/C(=C\CCO)CCCO2)o1 (centres undefined)	-11.9% (inactive)	–
CCn1c(SCC(=O)N/N=C/C=C/c2ccccc2[N+](=O)[O-])nnc1-c1ccccc1	-22.3% (inactive)	–
CCOCCn1ccc2c(OCC(=O)NCc3ccc(C)cc3)cccc2c1=O	-4% (inactive)	–
Cc1ccc(Cn2c(CCCNC(=O)C3CCCCC3)nc3ccccc32)cc1	-24% (inactive)	–
COc1ccc(-c2nn(CC(=O)Nc3ccccc3F)c3c2cnc2ccc(F)cc23)cc1	0.4% (inactive)	–
O=C(NC1CCCCC1)C1CCC(CNS(=O)(=O)c2ccccc2)CC1 (centres undefined)	0.959% (inactive)	–
O=C(Cn1cc(/C=N/NC(=O)c2cccc(C(F)(F)F)c2)c2ccccc21)Nc1ccc(F)cc1	-34.7% (inactive)	–
Cc1nc2nc(SCC(=O)NC3CCC(C)CC3)nn2c(C)c1Cc1ccccc1Cl (centres undefined)	-5.98% (inactive)	–
CCCOc1ccc(NC(=O)CC2C(=O)N(c3ccccc3)C(=O)N2Cc2ccco2)cc1 (centres undefined)	-38.4% (inactive)	–
FC(F)(F)c1cc(Nc2nc3ccccc3c3nncn23)ccc1Cl	-96.2% (inactive)	–
N#CCC(=O)N/N=C/c1cn(Cc2ccc3ccccc3c2)c2ccccc12	–	3.55 µM (active)
CCc1ccc(CN(Cc2ccco2)C(=O)c2ccccc2Cl)cc1	-52% (inactive)	–
COc1ccc(C(=O)NCC(c2ccco2)N2CCc3ccccc32)cc1OC (centres undefined)	-41.6% (inactive)	–
COc1ccc(Cc2nc3ccc(C(=O)NCc4ccc(OC)cc4OC)cc3o2)cc1	-13.9% (inactive)	–
C/C(=N\NC(=O)CC(C)C)c1c(C(F)(F)F)[nH]n(-c2nc3ccccc3s2)c1=O	–	10 µM (active)

Compound	activity change, negative = cytotoxicity	Potency
CCN(CC)S(=O)(=O)c1ccc(C)c(NC(=O)COc2ccc(Br)cc2Cl)c1	-19.9% (inactive)	–
COc1cc(NC(=O)c2[nH]cnc2C(N)=O)cc(C(=O)Nc2cccc(C(F)(F)F)c2)c1	–	7.08 µM (active)
C=C1CCN(C(CC(C)C)C(=O)N2CCOCC2)S(=O)(=O)c2ccccc21 (centres undefined)	-22.3% (inactive)	–
Cc1ccc(NS(=O)(=O)c2ccc(F)cc2)nc1	-17% (inactive)	–
O=C(Nc1ccc(Cl)cc1)c1cnn2c1NC(=C1CC1)C=C2C(F)F	8.6% (inactive)	–
CC1CCC2(CC1)N=C(c1ccccc1)C(=O)N2CC(=O)Nc1ccc(F)c(Cl)c1 (centres undefined)	-29.1% (inactive)	–
O=C(NCCCN1CCN(c2cccc(Cl)c2)CC1)c1nnc(Cc2ccc(F)cc2Cl)o1	–	11.2 µM (active)
c1ccc2[nH]c(-c3nc4ccccc4[nH]3)nc2c1	–	10 µM (active)
Cc1[nH]n(-c2ccc([N+](=O)[O-])cc2)c(=O)c1C=NCCN1CCN(C(=O)c2ccccc2F)CC1	–	2 µM (active)
COc1ccc(C)cc1NC(=O)CCS(=O)(=O)c1cccc2nonc12	-9.1% (inactive)	–
CC1=C(C(=O)OCC2CCCCC2)C(c2c(F)cccc2Cl)CC(=O)N1 (centres undefined)	1.73% (inactive)	–
Cc1ccc(Cl)cc1NC(=O)/C(C#N)=C\c1cn(Cc2ccc(F)cc2)c2ccccc12	-32.7% (inactive)	–
CCCC[C@@H]1CN=C(N)N1CCc1cc(C(F)(F)F)cc(C(F)(F)F)c1	–	15.8 µM (active)
Cc1cccc(N2CCN(C(=O)c3cc4c(=O)[nH]c5ccccc5c4n3C)CC2)c1C	-13.2% (inactive)	–
CCCCNC(=O)C1CCCN(c2nnc(C)c3c(C)n(-c4ccc(Cl)cc4)nc23)C1 (centres undefined)	-16.2% (inactive)	–
COCCn1c(SCC(=O)c2cc(C)ccc2C)nc2cc(C(=O)NC3CCCC3)ccc2c1=O	-6.56% (inactive)	–
Cc1sc2ncn(CC(=O)N3CCN(c4ccc(F)cc4)CC3)c(=O)c2c1S(=O)(=O)N1CCN(c2ncccn2)CC1	-13.7% (inactive)	–
COc1ccc(-c2nc3sc(CCNC(=O)C(C)(C)C)c(C)n3n2)cc1	-8.78% (inactive)	–
C=C1CCN(Cc2ccc(OC)cc2)S(=O)(=O)c2ccccc21	9.57% (inactive)	–
COc1cccc(CNn2cn[nH]c2=S)c1OCc1ccccc1	2.29% (inactive)	–
CCC(=O)N1CCc2cc(S(=O)(=O)NC(C(=O)Nc3ccc(C(C)=O)cc3)C(C)C)ccc21 (centres undefined)	-14.7% (inactive)	–
Cc1ccc(C(NC(=O)C2CCN(CCOc3ccc(Cl)cc3Cl)CC2)c2ccccn2)cc1 (centres undefined)	–	20 µM (active)
O=C(C1COc2ccccc2O1)N(Cc1cccnc1)c1nc2c(F)cc(F)cc2s1 (centres undefined)	-4.6% (inactive)	–
Cc1ccc(CNC(=O)CCc2c(C)nc3c(c(C)nn3-c3ccccc3)c2C)cc1	-0.273% (inactive)	–
CCc1ccccc1NC(=O)c1ccc2nc(CCc3ccccc3)oc2c1	-22.8% (inactive)	–

Compound	activity change, negative = cytotoxicity	Potency
CN1CCN(/[N+]([O-])=N/Oc2ccc([N+](=O)[O-])cc2[N+](=O)[O-])CC1	-43.6% (inactive)	–
OC(CBr)C[n+]1cccc2cc(Br)ccc21 (centres undefined)	-28.1% (inactive)	–
CC(C)(C)c1ccc(C(=O)Nc2ccc3c(c2)CCCN3C(=O)c2cccs2)cc1	-44.9% (inactive)	–
Cc1cccc(CSc2nc3ccncc3n2Cc2ccc(C(=O)O)cc2)c1	11% (inactive)	–
COC(=O)c1sc(-c2ccc(C(C)(C)C)cc2)cc1NC(=O)/C=C/C(=O)O	–	7.08 µM (active)
O=C(Cn1c(=O)n(-c2ccc(F)cc2)c(=O)c2sccc21)Nc1cccc(C(F)(F)F)c1	-27% (inactive)	–
Nc1nc(N)c(N=O)c(N)n1	-19.7% (inactive)	–
CCCCCCC1(C)NC(c2ccc3c(c2)OCO3)=CC(c2ccccc2O)N1 (centres undefined)	-20% (inactive)	–
Cc1ccc(S(=O)(=O)NCC2CCC(C(=O)N3CCOCC3)CC2)cc1 (centres undefined)	-27.1% (inactive)	–
Cc1c(Cl)cccc1NC(=O)CSc1ccc(-c2cccnc2)nn1	-17.7% (inactive)	–
CC(C)c1ccc(S(=O)(=O)Nc2ccc(O)c(Sc3nc4ccccc4s3)c2)cc1	-40.8% (inactive)	–
COc1ccc(Cn2c(=O)sc3ccccc32)cc1OC	-12.6% (inactive)	–
CC(C)(C)c1cc(C(=O)NN)n(Cc2ccc(Cl)cc2Cl)n1	–	12.6 µM (active)
Cc1cccc(N2CCN(C(=O)c3ccc4c(c3)CCN4S(=O)(=O)c3ccccc3)CC2)c1C	-10.4% (inactive)	–
Cc1cccc(-n2ncc(Cl)c(Cl)c2=O)c1	–	11.2 µM (active)
CCn1cc(C(=O)NCCc2ccccc2)c(=O)c2cc(S(=O)(=O)N3CCCCCC3)ccc21	-21.5% (inactive)	–
O=C(Nc1cccc(-c2cccc(Cl)c2)c1)C1CCN(C2CCC2)CC1	-73.6% (inactive)	–
O=C(NC1CC(=O)N(c2ccc(F)cc2)C1)c1ccc(S(=O)(=O)N2CCCC2)cc1 (centres undefined)	-8.93% (inactive)	–
CCn1c(SCC(=O)Nc2nc(C)cs2)nnc1C(C)NC(=O)c1ccccc1 (centres undefined)	-6.84% (inactive)	–
Cc1ccc(-c2nn(CCC(=O)Nc3ccc(Cl)c(Cl)c3)c(=O)c3ccccc23)cc1	-0.688% (inactive)	–
NCCCNC(=S)NCCCN(Cc1ccc(Cl)cc1)c1ccc(Br)cn1	–	inactive and 17.8 µM (active)
CCC1CCCCN1CCCNC(=O)c1cc2c(Cl)nc3ccccc3c2s1 (centres undefined)	–	inactive and 12.6 µM (active)
COc1ccc(-n2nnc(-c3nsc(NC(=O)c4ccc(C)c(C)c4)n3)c2C)cc1Cl	-3.8% (inactive)	–
O=C(CSc1cccc2cccnc12)N/N=C/c1cccnc1	–	7.08 µM (active)
